tested on: NEK2; conditions: concentration: 1 μM, replicates: in singlicate; n = 1
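Also: KINOMEscan kinase panel screen.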

Row | Structure (SMILES) | %Inh
1 | CCn1c(-c2nonc2N)nc2c(C#CC(C)(C)O)ncc(OCCCCN)c21.O=C(O)C(F)(F)F.O=C(O)C(F)(F)F [GSK507274] | 34%
2 | CN(C)S(=O)(=O)c1cc(-c2ccc3nccc(-c4cccc(S(N)(=O)=O)c4)c3c2)cnc1N [GSK1669921] | 34%
3 | CCn1c(-c2nonc2N)nc2c(C#CC(C)(C)O)nc(OC[C@H](N)c3ccccc3)cc21 [GSK943949] | 0%
4 | Cl.c1ccc(-c2ccc3c(Nc4ccc5[nH]ccc5c4)ccnc3c2)nc1 [GW440138] | 0%
5 | Nc1n[nH]c2cnc(-c3ccccc3)cc12 [SB-642124] | 0%
6 | O=C(Nc1n[nH]c2cc(-c3ccoc3)ccc12)C1CC1 [SB-738481] | 8%
7 | FC(F)(F)c1ccc(/C=C/c2cncnc2Nc2ccc3[nH]c(Cc4ccccc4)nc3c2)cc1 [GW709199] | 0%
8 | CC(C)(C)c1ccc2nccc(Nc3cccc(O)c3)c2c1 [GW856795] | 11%
9 | COc1cc(Nc2nccc(-c3c(-c4cccc(NC(=O)c5c(F)cccc5F)c4)nn4ccccc34)n2)cc(OC)c1OC [GSK323521] | 78%
10 | Clc1ccc(-c2nn3ncccc3c2-c2ccnc(Nc3ccc4c(c3)OCCO4)n2)cc1 [GW829116] | 0%
11 | Cl.Cl.NCC(C(=O)Nc1cc(Br)c(-c2ccnc3[nH]ccc23)s1)c1ccccc1 (stereo not drawn) [GSK1269851] | 15%
12 | Fc1ccc(-c2ncn(C3CCNCC3)c2-c2ccnc(Oc3ccc(-c4ccccc4)cc3)n2)cc1 [SB-245391] | 25%
13 | COc1cccc(C2=C(Nc3ccc(Cl)c(C(=O)O)c3)C(=O)NC2=O)c1 [SB-390769] | 0%
14 | O=C(Nc1ccccc1F)NC1CCN(c2ccnc(Nc3ccc(F)cc3)n2)CC1 [GSK1379800] | 0%

tested on: NEK3; conditions: concentration: 1 μM, replicates: in singlicate; n = 1

Row | Structure (SMILES) | %Inh
15 | CCCCc1nn2ncccc2c1-c1ccnc(Nc2ccc(N3CCN(C)CC3)cc2)n1 [GW684941] | 9%
16 | Cc1ccc(S(=O)(=O)Nc2ccc(Nc3nccc(Nc4cccc5[nH]ncc45)n3)cc2)cc1 [GSK581271] | 0%
17 | CN(C)Cc1ccc(-c2ccc3c(Nc4ccc(Oc5ccccn5)cc4)ccnc3c2)o1 [GW567148] | 0%
18 | Cc1cccc(Nc2nc(N[C@H]3CCNC3)ncc2C(N)=O)c1.Cl [GSK2197149] | 7%
19 | Cc1ccc(C(=O)N2CC[C@@H](O)C2)cc1-n1c(C)cc(OCc2ccc(F)cc2F)c(Br)c1=O | 31%
20 | O=C(O)C(F)(F)F.O=C(O)C(F)(F)F.O=c1[nH]ccc2nc(N[C@@H]3CCCNC3)nc(Nc3ccc(S(=O)(=O)N4CCOCC4)cc3)c12 [GSK2177277] | 89%
21 | Cc1ccc(C)c(NC(=O)NC2CCN(c3ccnc(Nc4ccc(F)cc4)n3)C2)c1 (stereo not drawn) [GSK1379720] | 8%
22 | Cc1cccc(NC(=O)Nc2ccc(Oc3ncnc4ccn(C)c34)cc2)c1 | 19%
23 | COc1ccc(-c2coc3ccc(-c4nnc(SCc5ccc(OC)c(C(F)(F)F)c5)o4)cc23)cc1 | 0%
24 | CC(C)c1nc(-c2cccc(NS(=O)(=O)c3c(F)cccc3F)c2F)c(-c2ccnc(Nc3ccc(N4CCOCC4)nc3)n2)s1 [GSK2008607] | 1%
25 | O=C(Nc1cccc(-c2nn3ncccc3c2-c2ccnc(Nc3ccccc3)n2)c1)c1c(F)cccc1F [GSK198271] | 11%
26 | O=c1[nH]cc(-c2ccc(N3CCOCC3)cc2)c2sc(-c3cn[nH]c3)cc12 [GSK2276055] | 16%
27 | COC(=O)Nc1nc2cc(Oc3ccc(NC(=O)Nc4cc(C(F)(F)F)ccc4F)cn3)ccc2[nH]1.Cl.Cl [GW681170] | 0%
28 | Cl.Cl.NCC(NCc1ccc(-c2ccnc3[nH]ccc23)s1)c1ccccc1 (stereo not drawn) [GSK1321565] | 0%
29 | CCS(=O)(=O)c1ccc(OC)c(Nc2nccc(-c3c(-c4cccc(NC(=O)c5c(F)cccc5F)c4)nn4ncccc34)n2)c1 [GSK326180] | 14%
30 | COc1cccc(-c2ccc3c(NC(=O)C4CC4)n[nH]c3n2)c1 [SB-710903] | 18%
31 | CSc1cccc2c(-c3ccncn3)c(-c3ccc(F)cc3)nn12 [GW514786] | 0%
32 | COc1cc2c(cc1OCCN1CCNCC1)ncc1c3ccc(C#N)cc3[nH]c21 | 29%
33 | Cn1cc(-c2ccc3c(c2)CCN3C(=O)Cc2cccc(F)c2)c2c(N)ncnc21 [GSK2603358] | 11%

Row | Structure (SMILES) | %Inh
34 | C[C@@H](Oc1cc(-n2cnc3cc(-c4ccnc(NCCS(C)(=O)=O)c4)ccc32)sc1C(N)=O)c1ccccc1Cl [GSK907232] | 3%
35 | COc1cccc(C(=O)Nc2cccc(Oc3ccc4nc(NC(=O)C5CC5)cn4n3)c2)c1 | 19%
36 | Cl.c1ccc(-c2ccc3c(Nc4ccc5[nH]ncc5c4)ccnc3c2)nc1 [GW440137] | 11%
37 | Cn1cc(-c2[nH]c3cc(NC(=O)[C@H](N)C4CCCCC4)cc4c3c2C=NNC4=O)cn1 | 32%
38 | CCn1c(-c2nonc2N)nc2c(C#CC(C)(C)O)ncc(OCCCCN)c21.O=C(O)C(F)(F)F.O=C(O)C(F)(F)F [GSK507274] | 5%
39 | CN(C)S(=O)(=O)c1cc(-c2ccc3nccc(-c4cccc(S(N)(=O)=O)c4)c3c2)cnc1N [GSK1669921] | 0%
40 | CCn1c(-c2nonc2N)nc2c(C#CC(C)(C)O)nc(OC[C@H](N)c3ccccc3)cc21 [GSK943949] | 3%
41 | Cl.c1ccc(-c2ccc3c(Nc4ccc5[nH]ccc5c4)ccnc3c2)nc1 [GW440138] | 9%
42 | Nc1n[nH]c2cnc(-c3ccccc3)cc12 [SB-642124] | 79%
43 | O=C(Nc1n[nH]c2cc(-c3ccoc3)ccc12)C1CC1 [SB-738481] | 2%
44 | FC(F)(F)c1ccc(/C=C/c2cncnc2Nc2ccc3[nH]c(Cc4ccccc4)nc3c2)cc1 [GW709199] | 30%
45 | CC(C)(C)c1ccc2nccc(Nc3cccc(O)c3)c2c1 [GW856795] | 13%
46 | COc1cc(Nc2nccc(-c3c(-c4cccc(NC(=O)c5c(F)cccc5F)c4)nn4ccccc34)n2)cc(OC)c1OC [GSK323521] | 0%
47 | Clc1ccc(-c2nn3ncccc3c2-c2ccnc(Nc3ccc4c(c3)OCCO4)n2)cc1 [GW829116] | 12%
48 | Cl.Cl.NCC(C(=O)Nc1cc(Br)c(-c2ccnc3[nH]ccc23)s1)c1ccccc1 (stereo not drawn) [GSK1269851] | 18%
49 | Fc1ccc(-c2ncn(C3CCNCC3)c2-c2ccnc(Oc3ccc(-c4ccccc4)cc3)n2)cc1 [SB-245391] | 13%
50 | COc1cccc(C2=C(Nc3ccc(Cl)c(C(=O)O)c3)C(=O)NC2=O)c1 [SB-390769] | 7%
51 | O=C(Nc1ccccc1F)NC1CCN(c2ccnc(Nc3ccc(F)cc3)n2)CC1 [GSK1379800] | 13%

Source: publication PMC5540273 (PLoS ONE, 2017)
